# Test results from PubChem BioAssay (NCATS).
# Where “and” joins values, the source holds several entries; their conditions need not be identical. Equal values may be shown once. Inconclusive results are not listed. Some compounds were tested as several samples or in several runs, with calls that do not always agree. Calls of active or inactive are those of the source. The call rests on the fitted dose curve; in most records, active means well fitted inhibition curve with a large enough effect; inconclusive means small, poorly fitted or top-dose-only effect; inactive means flat fitted curve, though single readings scatter.
# System: HaCat
# Assay: Cytotoxic Profiling of Annotated Libraries Using Quantitative High-Throughput Screening (AID 1296008); further: nearly all actives have a fitted effect of over 60% in size
# Conditions: Five cell lines viability, CellTiter-Glo ATP luminescence, 48-72 h; max response: active compounds read low
# Text: Cell-based phenotypic screening is a commonly used approach to discover biological pathways, novel drug targets, chemical probes and high-quality hit-to-lead molecules. Many hits identified from high-throughput screening campaign are ruled out through a series of follow-up potency, selectivity/specificity, and cytotoxicity assays. Prioritization of molecules with little or no cytotoxicity for a more in-depth downstream evaluation influence the future direction of projects, so cytotoxicity profiling of the screening libraries at early stage is essential for increasing the likelihood of candidate success. […] For the annotated library, we also examined the primary targets and mechanistic pathways regularly associated with cell death. To our knowledge, this is the first study to use high-throughput screening to profile large libraries for cytotoxicity assessment in both normal and cancer cell lines. In summary, the results generated here constitutes a valuable resource for the scientific community and provides insight on identifying cytotoxic compounds with particular mechanisms of action, and prioritizing compounds with suitable cytotoxicity profile for further evaluation.
# A pintool (Kalypsys) was used to transfer 23 nL of compound solution to the 1536-well assay plates. After 48 or 72 hr incubation at 37 degree Celsius, 5% CO2 and 95% humidity, 2.5 uL of CellTiter-Glo (Promega) was dispensed into each well using a dispenser (Aspect Automation, St. Paul, MN) with solenoid valves (Lee Valves, Westbrook CT). Plates were left at room temperature for 10 min before imaging the ATP-coupled luminescence using a ViewLux microplate imager (PerkinElmer, Waltham, MA).
# On the % scale 0 is the no-effect control and ±100 the full control effect; potency means the concentration at half of the fitted maximal effect.
SMILES,max response,outcome,Potency
CCOC(=O)C1=C[C@]2(CC)CCCN3CCc4c(n1c1ccccc41)[C@@H]32,-26.7% (inactive) and -18% (inactive),,
CCOc1ccc(Cc2cc([C@@H]3O[C@H](CO)[C@@H](O)[C@H](O)[C@@H]3O)ccc2Cl)cc1,,inactive,
COc1cc2c(cc1OC)CN(CCc1ccc(NC(=O)c3cccc4c(=O)c5cccc(OC)c5[nH]c34)cc1)CC2,,inactive,
O=c1n(CCCN2CCN(c3cccc(Cl)c3)CC2)nc2ccccn12,-8.88% (inactive),inactive,
Cc1ccccc1C(OCCN(C)C)c1ccccc1 (stereo unspecified),-11.7% (inactive),inactive,
Cc1cnc(NC(=O)C2=C(O)c3ccccc3S(=O)(=O)N2C)s1,,inactive,
CS(=O)(=O)c1ccc(C(=O)Nc2ccc(Cl)c(-c3ccccn3)c2)c(Cl)c1,-0.0394% (inactive),,
CN(C)C(=O)c1ccc(S(=O)(=O)c2ccc(NC(=O)[C@@](C)(O)C(F)(F)F)c(Cl)c2)cc1,-8.31% (inactive),inactive,
CCn1c(-c2nonc2N)nc2cnc(Oc3cccc(NC(=O)c4ccc(OCCN5CCOCC5)cc4)c3)cc21,-18.5% (inactive),,
CCCc1nn(C)c2c(=O)[nH]c(-c3cc(S(=O)(=O)N4CCN(C)CC4)ccc3OCC)nc12,-6.49% (inactive) and -10.8% (inactive),,
Cc1[nH]c(=O)c(C#N)cc1-c1ccc2nccn2c1,-13.2% (inactive) and -27.6% (inactive),,
N#Cc1ccc(C(c2ccc(C#N)cc2)n2cncn2)cc1,2.76% (inactive),,
OCCC#Cc1nc(-c2ccc(F)cc2)c(-c2ccncc2)n1CCCc1ccccc1,4.71% (inactive),,
COc1nc(-c2ccc3c(c2)OCO3)n(-c2ccc(NC(=O)CSc3ccccc3)cc2)n1,,inactive,
OC(CCN1CCCCC1)(c1ccccc1)C1CC2C=CC1C2 (stereo unspecified),-0.0685% (inactive),inactive,
CCC(C)n1ncn(-c2ccc(N3CCN(c4ccc(OC[C@H]5CO[C@](Cn6cncn6)(c6ccc(Cl)cc6Cl)O5)cc4)CC3)cc2)c1=O (stereo partly specified),1.24% (inactive),inactive,

SMILES,max response,outcome,Potency
NCCc1ccc(O)c(O)c1,2.7% (inactive),inactive,
CCC(=O)N[C@H]1CC[C@H](C(=O)N(C)c2ccc(-c3nc4ccccc4o3)cc2)C1,,inactive,
COc1cc(Nc2ncc3c(n2)-c2ccc(Cl)cc2C(c2c(F)cccc2OC)=NC3)ccc1C(=O)O,,,16.4 µM (active) and 833 nM (active)
C[C@]1(c2nc3c(C(N)=O)cccc3[nH]2)CCCN1,-38.2% (inactive),,
COc1ccc2nc(S(=O)Cc3ncc(C)c(OC)c3C)[nH]c2c1 (stereo unspecified),,inactive,
O=C1CCC(N2C(=O)c3ccccc3C2=O)C(=O)N1 (stereo unspecified),2.55% (inactive),inactive,
Cc1cc(Nc2nc(N[C@@H](C)c3ncc(F)cn3)ncc2Cl)n[nH]1,,,6.51 µM (active)
Cc1csc(NC(=O)c2sc3nc4c(c(C(F)(F)F)c3c2N)CCC4)n1,-0.44% (inactive),inactive,
Cc1ccccc1C(C(=O)NC1CCCC1)N(C(=O)Cn1cnc2ccccc21)c1cccc(F)c1 (stereo unspecified),,inactive,
C[C@]12CC[C@H](O)CC1=CC[C@@H]1[C@H]2CC[C@]2(C)C(c3cccnc3)=CC[C@H]12,,inactive,
COc1c(Cl)cc2c([nH]c3cnccc32)c1NC(=O)c1cccnc1C,,inactive,
CC(C[N+](C)(C)C)OC(N)=O (stereo unspecified),,inactive,
Cc1cc2c(F)c(Oc3ncnn4cc(OC[C@@H](C)O)c(C)c34)ccc2[nH]1,-13.8% (inactive),,
O=NN(CCCl)C(=O)NCCCl,-4.95% (inactive),inactive,
Cc1ccnc(NS(=O)(=O)c2ccc(NC(=O)Nc3ccc(S(=O)(=O)Nc4nccc(C)n4)cc3)cc2)n1,-9.99% (inactive),,1.48 µM (active)
